Records with an inconclusive call do not appear. Calls of active or inactive are those of the source. The call rests on the fitted dose curve; in most records, active means well fitted inhibition curve with a large enough effect; inconclusive means small, poorly fitted or top-dose-only effect; inactive means flat fitted curve, though single readings scatter.
What was measured:
Test in all cases: qHTS profiling for inhibitors of Plasmodium falciparum proliferation (AID 504749); further: nearly all actives have a fitted effect of over 60% in size
Settings in all cases: P. falciparum in erythrocytes, SYBR Green DNA, 72 h; series mostly up to 28.7 µM
[1] = tested on: CP266
How it was run: (§1)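 In a 72 h erythrocytic culture (37 C, humidified, 5% CO2) at 2.5% hematocrit and 0.3% starting parasitemia, compounds were tested; SYBR Green I in detergent lysis buffer stained parasite DNA overnight.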

[2] = tested on: CP268
How it was run: as §1

[3] = tested on: CP269
How it was run: as §1

[4] = tested on: CP286
How it was run: as §1

[5] = tested on: CP291
How it was run: as §1

[6] = tested on: CP297
How it was run: as §1

[7] = tested on: CP305
How it was run: as §1

[8] = tested on: CP315
How it was run: as §1

[9] = tested on: CP325
How it was run: as §1

[10] = tested on: CP329
How it was run: as §1

[11] = tested on: CP335
How it was run: as §1

[12] = tested on: DFO2036
How it was run: as §1

[13] = tested on: DIV14
How it was run: as §1

[14] = tested on: DIV17
How it was run: as §1

[15] = tested on: DIV30
How it was run: as §1

[16] = tested on: Dd2
How it was run: as §1

[17] = tested on: ECU
How it was run: as §1

[18] = tested on: FAB9
How it was run: as §1

[19] = tested on: GB4
How it was run: as §1

[20] = tested on: HB3
How it was run: as §1

[21] = tested on: ICS
How it was run: as §1

[22] = tested on: JCK
How it was run: as §1

[23] = tested on: N140
How it was run: as §1

[24] = tested on: P93_24
How it was run: as §1

[25] = tested on: P94_40
How it was run: as §1

[26] = tested on: PAD
How it was run: as §1

[27] = tested on: PC15
How it was run: as §1

[28] = tested on: PC26
How it was run: as §1

[29] = tested on: PC49
How it was run: as §1

[30] = tested on: SC27B
How it was run: as §1

[31] = tested on: TAB109
How it was run: as §1

[32] = tested on: TAB113
How it was run: as §1

[33] = tested on: TAB165
How it was run: as §1

[34] = tested on: W2
How it was run: as §1

Measured: Potency

C[C@]12CC[C@@H]3c4ccc(O)cc4CC[C@H]3[C@@H]1C[C@H](O)C2O (some centres undefined)
inactive: all assays above

From PubChem BioAssay (NCATS)
